In the library only some 7.5% were active in any assay of this set; here they are far more common.
SMN2 splice enh: qHTS Assay for Enhancers of SMN2 Splice Variant Expression; HEK293 SMN2-luciferase splicing reporter, luminescence, 30-36 h; Potency, µM (highest dose often 46.1 µM), for the others: at the highest dose activity change, positive = activation, usual class: activators; 210,000 tested, 2.8% active; AID 1458, 2008; note: % of control where 0% means no effect; nearly all actives have a fitted effect of over 55% in size
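HEK293 cells carry an SMN2 minigene-luciferase reporter in which exon 7 inclusion puts luciferase in frame. Cells were seeded at 2000 cells/well, attached for 10-12 hours, then exposed to compounds for 30-36 hours at 37C before ONE-Glo luminescence.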
ELG1 genotox: qHTS screen for small molecules that induce genotoxicity in human embryonic kidney (HEK293T) cells expressing luciferase-tagged ELG1; AID 504466, 2011; HEK293T ELG1-luciferase reporter, luminescence, 16 h; Potency, µM (titrated, usually from 46 µM), without a hit: at the highest dose activity change, positive = activation, actives largely listed as activators; 330,000 tested, 1.3% active; note: % of control where 0% means no effect; nearly all actives have a fitted effect of over 60% in size
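HEK293T cells expressing luciferase-tagged ELG1 were exposed to compound or DMSO vehicle for 16 hr at 37 °C and 5% CO2. Luciferase activity was then measured with ONE-Glo after 30 min at room temperature.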
NPC1 prom act: qHTS Assay for NPC1 Promoter Activators; 320,000 tested, 2.4% active; AID 485313, 2010; Huh7 NPC1 promoter luciferase reporter, 24 h; Potency, µM (series often up to 9.22 µM), without a hit: top-dose activation, usual class: activators; note: % of control where 0% means no effect; nearly all actives have a fitted effect of over 60% in size
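Stable NPC1-promoter luciferase Huh7 line; cpd (DMSO) 24 h, 37 °C, 5% CO2; Amplite luciferase reagent 10 min RT; luminescence readout. qHTS format.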
Rab9 promoter act: qHTS Assay for Rab9 Promoter Activators; Huh7 Rab9 promoter-luciferase reporter, luminescence, 24 h; 320,000 tested, 2.8% active; Potency, µM (titrated, usually from 9.22 µM), for the others: at the highest dose activation, negative = inhibition, most hits filed as activators; note: % of control where 0% means no effect; nearly all actives have a fitted effect of over 60% in size
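Huh7 cells stably carrying a Rab9 promoter-luciferase reporter, 1500 cells per well in OP-MEM I with 10% FBS, treated with compound 24 hours at 37C. Luciferase activity read by luminescence after 10 minutes with Amplite reagent.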
Luc counter: Counterscreen for Luciferase (Kinase-Glo TM) Inhibition | Luciferin 4-monooxygenase (Photuris pensylvanica), Q27757 | Kinase-Glo luciferase, ATP luminescence, 8 min | Potency, µM (highest dose often 38.3 µM), inactives show at the highest dose activity change, negative = inhibition, usual class: inhibitors | 200,000 tested, 0.28% active; note: % is set by controls: 0 for no effect and ±100 for the full control effect; nearly all actives have a fitted effect of over 60% in size
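Luminescence was the read-out, taken after 8-minute incubation at ambient temperature. Luciferase turned over luciferin with 10 uM ATP in imidazole pH 7.2 buffer containing KCl, MgCl2, Tween 20 and BSA.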
FLuc counter: qHTS profiling assay for firefly luciferase inhibitor/activator using purifed enzyme and Km concentrations of substrates (counterscreen for miR-21 project) | purified FLuc, Km substrates, luminescence inhibition | Potency, µM (top dose mostly 57.5 µM), inactives show top-dose activity change, negative = inhibition, most hits filed as inhibitors | Luciferin 4-monooxygenase (Photinus pyralis), P08659 | 360,000 tested, 6.9% active | AID 588342, 2011;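 note: plate controls were vehicle for no effect and reference inhibitor for full effect; nearly all actives have a fitted effect of over 55% in size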
Target sequence (P08659 whole entry, looked up): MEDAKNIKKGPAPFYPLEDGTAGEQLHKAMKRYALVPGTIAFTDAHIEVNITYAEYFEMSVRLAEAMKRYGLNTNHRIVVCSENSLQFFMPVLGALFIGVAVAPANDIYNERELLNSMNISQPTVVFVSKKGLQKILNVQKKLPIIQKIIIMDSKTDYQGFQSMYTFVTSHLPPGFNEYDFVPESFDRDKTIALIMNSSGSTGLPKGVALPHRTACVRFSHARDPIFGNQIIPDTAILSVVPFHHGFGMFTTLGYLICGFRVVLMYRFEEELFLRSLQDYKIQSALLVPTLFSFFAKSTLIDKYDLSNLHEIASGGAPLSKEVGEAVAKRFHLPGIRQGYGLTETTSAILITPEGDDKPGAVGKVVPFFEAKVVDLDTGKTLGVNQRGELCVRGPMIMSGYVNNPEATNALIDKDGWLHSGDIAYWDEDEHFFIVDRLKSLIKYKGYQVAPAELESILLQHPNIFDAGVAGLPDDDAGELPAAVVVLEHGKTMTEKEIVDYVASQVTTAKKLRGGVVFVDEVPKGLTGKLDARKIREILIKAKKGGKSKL
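Purified P. pyralis luciferase (10nM final) with 10uM D-luciferin and 10uM ATP (Km levels) in 50mM Tris acetate pH 7.5, 10mM Mg acetate, 0.01% Tween-20, 0.05% BSA; qHTS 6-point titration, ~60 µM downward; luminescence read.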
The depositor's hits bear a star; ? = inconclusive; nt = no result given; [ ] = another dose, or the depositor's remark. Calls come from the whole dose curve; as a rule, active = well fitted curve in the direction sought with a large enough effect; inconclusive = small, poorly fitted or top-dose-only effect, or another doubt; inactive = no such curve, though single readings can be large; an effect the other way counts as inactive or inconclusive. Potency is the fitted concentration of half-maximal effect.

SMILES	SMN2 splice enh	ELG1 genotox	NPC1 prom act	Rab9 promoter act	Luc counter	FLuc counter
O=c1c2sccc2nc(SCc2cc(=O)n3ccccc3n2)n1Cc1ccccn1	13µM*	?	?	4µM*	-2%	-3%
O=C(/C=C/c1c(Cl)cccc1Cl)NCc1ccco1	8%	8%	-3%	?	6%	0%
Cc1c(NC(=O)c2ccc(C(C)(C)C)cc2)cccc1[N+](=O)[O-]	16µM*	10%	?	?	-1%	13µM*
O=[N+]([O-])c1ccc(N=Nc2c(O)[nH]c3ccc(F)cc23)cc1	nt	?	2.8µM*	?	nt	-23%
CCc1cc2c(=O)c(-c3nc(C)cs3)coc2cc1O	nt	?	2%	?	nt	1.9µM*
O=C(c1cc(-c2ccc(Br)cc2)on1)N1CCCC1	nt	2.1µM*	0.63µM*	0.5µM*	nt	1.5µM*
O=C(COC(=O)Cc1ccc(Br)cc1)Nc1ccc(Cl)cn1	nt	-2%	nt	nt	nt	nt
N=C1C(c2nc3ccccc3[nH]2)=C(O)CN1c1ccccc1	19%	21µM*	23%	?	4%	8.5µM*
Cc1cc2oc(C(=O)Nc3sc4c(c3C(=O)NCC3CCCO3)CCC4)cc(=O)c2cc1C (stereo not drawn)	4%	nt	nt	nt	nt	-9%
CCOC(=O)c1ccc(NC(=O)CSc2ccc(-c3ccccn3)nn2)cc1	nt	?	-2%	-2%	nt	11µM*
COc1ccc(-n2nc(C(=O)Nc3nc4ccc(OC)cc4s3)c3ccccc3c2=O)c(OC)c1	-8%	8%	-6%	0%	1%	5%
CC(C)(C)c1ccc(OCC(O)CSc2ncn[nH]2)cc1 (stereo not drawn)	?	?	?	?	1%	2.1µM*
COc1ccc(C(=O)/C=C(\N)C(F)(F)F)c(O)c1	2%	-1%	0%	-7%	-2%	11µM*
CSCCNC(=O)c1ccc(C(C)(C)C)cc1	?	?	4µM*	4µM*	-5%	3µM*
COc1ccc(-c2ccc(NS(=O)(=O)c3cccc([N+](=O)[O-])c3)cc2)nn1	nt	-3%	0%	-1%	nt	2%
CCCOc1ccc(-c2cnc(SCC(N)=O)nc2N)cc1	-24%	0%	2%	2%	-2%	-13%
C[N+](C)(C)CCCSc1nc2ccccc2[nH]1	-13%[9.22 µM]	nt	nt	nt	-1%[7.66 µM]	nt
COc1ccccc1CNC(=S)Nc1ccc(S(N)(=O)=O)cc1	nt	-2%	-1%	-9%[1.84 µM]	nt	6%
CCOC(=O)c1c(C)oc2nc(C)nc(NCCc3ccc(SC)cc3)c12	nt	nt	nt	nt	nt	1%
COc1ccc(C2=NN(C(=O)c3ccco3)C(c3ccco3)C2)cc1OC (stereo not drawn)	nt	-5%	-1%	3%	nt	15µM*
Cc1ccc(Oc2ccccc2/C=C/C(=O)O)cc1	5%	0%	-1%	8%	2%	-2%
Cc1nc2sc3c(c2c(=O)n1N)CCC3	19%	6%	0%	1%	0%	7%
CCOc1ccccc1NC(=O)CSc1nc2cc(OC)c(OC)cc2c2nc(-c3ccccc3)nn12	7%	nt	nt	nt	nt	-5%
CCOc1ccc(NC(=O)C(c2ccccn2)N(C(=O)CCl)c2ccc(F)cc2)cc1 (stereo not drawn)	5%	1%	9%	-4%	-2%	-3%
COc1cccc(OC)c1C(=O)Nc1ccnn1C	nt	0%	2%	-3%	nt	1%
SMILES	SMN2 splice enh	ELG1 genotox	NPC1 prom act	Rab9 promoter act	Luc counter	FLuc counter
CN(C)C(CNC(=O)c1ccc(C(F)(F)F)cc1)c1ccco1 (stereo not drawn)	nt	2%	-2%	26%	nt	?
COc1ccc(Cl)cc1C(=O)NC(=S)Nc1cc(-c2nc3ccccc3[nH]2)ccc1C	-28%	0%	2%	-4%	-8%	?
CC(C)(C)OC(=O)C[C@@H]1C/C=C\C[C@H](CC(=O)N(CCO)Cc2ccccc2)C(=O)N[C@@H](Cc2c[nH]c3ccccc23)COC1=O	nt	-4%	nt	nt	nt	nt
Cc1cc(=O)n(CCc2ccccc2)c(O)c1C#N	1%	3%	20%	?	-1%	13µM*
Cc1ccc(/C=C/C(=O)Nc2cccc3ncccc23)o1	-3%	-1%	-1%	-5%	4%	?
O=C1NN(c2ccccc2)C(=O)/C1=C\c1cccc(OC(=O)c2cccs2)c1	0%	19%	-3%	2%	17%	?
Cc1ccc(N2CC(C(=O)OCc3nc(N)nc(Nc4ccccc4C)n3)CC2=O)cc1 (stereo not drawn)	nt	2%	-1%	-2%	nt	2%
Cc1ccc(-c2nc(-c3cccnc3)no2)c(C)c1	16µM*	5.2µM*	2µM*	1.8µM*	-1%	?
COc1ccc(NC(=O)CSc2nc3ccccc3c(=O)[nH]2)cc1S(N)(=O)=O	nt	2%	1%	0%	nt	19µM*
O=C1C(=C2SCCCS2)CC/C1=C\c1ccc(F)cc1	-79%	?	?	?	11µM*	0.067µM*
Cc1ccc(-n2ncc3c(Nc4ccccc4C)ncnc32)cc1	nt	nt	nt	nt	nt	3.4µM*
O=C(Nc1ccc(C(=O)N2CCC(N3CCOCC3)CC2)cc1)c1ccc(Br)o1	nt	6%	-1%	-3%	nt	3%
O=C(Cn1c(-c2cccs2)cc2ccccc21)NCCCN1CCN(c2ccccc2F)CC1	nt	nt	nt	nt	nt	3%
COc1ccc(C(=O)Nc2ccc(-c3n[nH]c(=S)o3)cc2)cc1	nt	?	29%	?	nt	3µM*
O=C1NC2(CCCCCC2)C(=O)N1Cc1ccc([N+](=O)[O-])cc1	-6%	0%	1%	-5%	0%	0%
CNc1nc(-c2ccc3c(c2)CCN3C(=O)c2ccccc2F)c(C)s1	nt	1%	9%	11%	0%	15µM*
Cc1csc(N/N=C/c2c(F)cccc2Cl)n1	nt	?	0%	6%	nt	13µM*
O=C(N/N=C/c1cccc([N+](=O)[O-])c1)c1c[nH]c2ccccc12	nt	12%	2.2µM*	?	nt	17µM*
Cc1cc2ccccc2n1CCNC(=O)C1CCCCC1	-56%	23µM*	-2%	2%	3%	0%
COC(=O)C(C(=O)OC)[C@@H]1O[C@@]23COC=C[C@]2(C)[C@H]3c2ccccc21	-4%	nt	nt	nt	0%	nt
O=C(Nc1nc2nccc(-c3ccccc3)n2n1)c1ccccc1	nt	?	2.8µM*	2.5µM*	nt	?

Screening results from PubChem.
